# Screens (PubChem BioAssay)
# IL-1B inflam inh: blocks inflammasome-driven IL-1 beta release | THP-1 LPS/ATP IL-1B secretion, AlphaLISA, 16 h; active compounds read low | activity change, % at 57.5 µM | 360,000 compounds, 4.7% hits; in the data active means activity change below about -50%; inconclusive means mostly about -30% to -49%
#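 THP-1 cells pretreated 1 hr with compounds (up to 57.5 uM final), then stimulated with LPS (250 ng/mL final) plus ATP (1.25 mM final); secreted IL-1B measured by AlphaLISA after 16 hr, decreased signal indicating inhibition.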
# HT1080-NT tox: kills 2HG-producing HT-1080-NT fibrosarcoma cells | HT-1080-NT fibrosarcoma viability, CellTiter-Glo ATP luminescence, 48 h | Potency, µM (titrated, usually from 46.1 µM), without a hit: at the top dose activity, negative = less viability, usual class: cytotoxic | 360,000 compounds, 1.6% hits | AID 686970;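 further: NT is the 2HG producing partner of a matched IDH1 knockdown line; potency means the concentration at half of the fitted maximal effect; 0% = DMSO-treated cells and -100% = media-only wells without cells; nearly all actives have a fitted effect of over 55% in size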
#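 A 48-hour cytotoxicity screen used HT-1080-NT cells plated 2 hours before compound delivery. ATP-based CellTiter-Glo luminescence measured viability, normalized to DMSO and no-cell controls.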
# DT40 TDP1 CPT: DT40-hTDP1 cell growth loss with CPT; 420,000 compounds, 12% hits; Potency, µM (series often up to 46.2 µM), for inactives: at the top dose activity change, negative = growth inhibition, hits mostly inhibitors; chicken DT40 Tdp1-/-;hTDP1 cells + 20 nM CPT, ATP luminescence, 48 h; further: potency means the concentration at half of the fitted maximal effect; nearly all actives have a fitted effect of over 55% in size
#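 Cell growth measured by CellTiter-Glo luminescence after a minimum 48 h, 37 C compound exposure with 20 nM CPT in Tdp1-knockout DT40 cells stably expressing hTDP1, seeded 400/well; qHTS titration format.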
# HT1080 IDH1KD tx: toxicity to HT-1080 IDH1 knockdown cells (counter line). AID 686971. 360,000 compounds, 2% hits. Potency, µM (doses to about 46.1 µM), for the others: at the top dose activity, negative = toxicity, actives largely listed as cytotoxic. HT-1080 IDH1 knockdown viability, ATP luminescence, 48 h;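 further: potency means the concentration at half of the fitted maximal effect; 0% = DMSO wells and -100% = cell-free medium wells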
#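 After a 2 h attachment period, IDH1KD HT-1080 cells took pin-transferred compound for 48 h at 37 °C; ATP-based luminescence after 10 min room-temperature reagent incubation reported viability.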
# TDP1 cell noCPT: qHTS for Inhibitors of human tyrosyl-DNA phosphodiesterase 1 (TDP1): qHTS in cells in absence of CPT. DT40 Tdp1-/- hTDP1 cells, no CPT, ATP luminescence, 48 h. 420,000 compounds, 15% hits. Potency, µM (doses to about 46.2 µM), without a hit: at the highest dose activity change, negative = growth inhibition, hits mostly inhibitors; further: potency means the concentration at half of the fitted maximal effect; nearly all actives have a fitted effect of over 55% in size
#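 Readout: luminescence from CellTiter-Glo after 30 min in the dark at RT. Cells: DT40 Tdp1-/- with stable hTDP1, 400/well. Exposure: compounds alone, ≥48 hr, 37 °C.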
# The depositor's hits bear a star; ? = inconclusive; . = not tested or not shown. Sampled rows, rich in hits. Any-hit rate of the full collection: about 19%. Unless noted, the call rests on the fitted dose curve; in most records, active means well fitted curve in the direction sought with a large enough effect; inconclusive means small, poorly fitted or top-dose-only effect, or another doubt; inactive means no such curve, though single readings can be large; an effect the other way counts as inactive or inconclusive. Unless noted, on the % scale 0 is the no-effect control and ±100 the full control effect.
SMILES,IL-1B inflam inh,HT1080-NT tox,DT40 TDP1 CPT,HT1080 IDH1KD tx,TDP1 cell noCPT
CCc1cccc(NC(=O)C2CCN(S(=O)(=O)c3ccc4c(c3)NC(=O)CO4)CC2)c1,1,-2%,?,0%,?
N#Cc1ccc(S(=O)(=O)N2CCN(Cc3cccs3)CC2)cc1,2,-2%,?,3%,?
Cc1ccc(S(=O)(=O)N(C)C)cc1NC(=O)CN1CCN(Cc2ccccc2)CC1,22,6%,11%,5%,-2%
COc1ccc(CCNC(=O)c2c[nH]c3ccc(F)cc3c2=O)cc1OC,0,-2%,?,-8%,13µM*
Cc1[nH]nc2c1C(c1cn[nH]c1-c1ccc(F)cc1)C(C#N)=C(N)O2 (stereo unspecified),-80*,-21%,?,-16%,?
CN(C)CCNc1c2c(nc3ccccc13)CCC2,-25,-29%,?,?,18µM*
Cc1cc([N+](=O)[O-])c2ccccc2c1NS(=O)(=O)c1ccccc1,8,?,6%,-16%,-22%
Cc1oc(-c2cccc(Cl)c2)nc1CN1CCC(C(=O)N2CCN(c3ccccc3F)CC2)CC1,-56*,?,18µM*,?,18µM*
COc1cc(OC)c2ccc(=O)oc2c1C(CC(=O)N1CCCC1)c1ccc(N(C)C)cc1 (stereo unspecified),-4,0%,?,-3%,?
Cn1c(NCCc2ccncc2)nc2cc(-c3cccc(C(F)(F)F)c3)sc2c1=O,15,2%,?,-19%,?
COc1cccc(OC)c1C(=O)NCCNc1nc2cc(C)cc(C)c2cc1C#N,?,7%,?,10%,?
Cc1ccccc1-c1cc2nccc(-c3cc(Cl)ccc3O)n2n1,.,.,-27%,.,?
COc1cccc(C(=O)N(C)Cc2c(C)nn(C3CCS(=O)(=O)C3)c2C)c1 (stereo unspecified),17,1%,-17%,-4%,18%
COc1cccc(CNS(=O)(=O)c2ccc3c(c2)C(C(C)C)C(=O)N3)c1 (stereo unspecified),.,.,?,.,13µM*
COCCNC(=O)C(c1ccco1)N(C(=O)Cn1nnc2ccccc21)c1ccccc1C (stereo unspecified),5,8%,-8%,8%,-3%
CCOCCCn1c(C)nc2c[n+](CC(=O)c3ccc4ccccc4c3)cc(Br)c21,-58*,-3%,2.3µM*,0%,2.6µM*
COc1ccc(/C=C/C(=O)C(C)(C)C)cc1OC,?,-15%,-5%,-9%,?
